Source: PubChem (several laboratories)
Shown are actives, neighbours in structure and some others; about 2.7% of the full set was active somewhere.
CHT allo act: human CHT allosteric activation; Q9GZV3; B-score at 10 µM; CHT-expressing cells, membrane potential dye, choline EC20; hits give high values; LV-AA mutant CHT in HEK293 cells; 310,000 compounds, 0.49% hits;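 active = initial fluorescence not abnormally high and integrated response B-score, plate-corrected, over 3 SD above library mean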
Target sequence (Q9GZV3 whole entry, looked up): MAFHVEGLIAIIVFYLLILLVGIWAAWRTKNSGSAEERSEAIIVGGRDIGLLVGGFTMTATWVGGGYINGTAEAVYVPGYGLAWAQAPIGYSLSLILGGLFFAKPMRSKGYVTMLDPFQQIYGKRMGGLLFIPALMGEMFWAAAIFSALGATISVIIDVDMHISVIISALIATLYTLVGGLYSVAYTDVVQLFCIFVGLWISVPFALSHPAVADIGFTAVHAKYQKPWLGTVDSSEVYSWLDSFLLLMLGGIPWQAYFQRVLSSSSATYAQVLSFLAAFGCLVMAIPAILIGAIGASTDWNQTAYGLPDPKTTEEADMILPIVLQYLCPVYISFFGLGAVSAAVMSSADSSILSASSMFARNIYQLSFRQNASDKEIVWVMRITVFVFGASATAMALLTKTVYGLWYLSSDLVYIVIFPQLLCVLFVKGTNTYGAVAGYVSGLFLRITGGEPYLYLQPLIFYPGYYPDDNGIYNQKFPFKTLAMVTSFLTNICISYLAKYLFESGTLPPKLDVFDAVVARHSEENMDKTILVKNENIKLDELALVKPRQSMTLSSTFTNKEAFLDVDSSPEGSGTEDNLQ
ANO1 activ: activates or potentiates the mouse TMEM16A chloride channel; Q8BHY3; HEK293 TMEM16A/YFP-H148Q/I152L, iodide quench fluorescence; hits give low values; B-score at 10 µM; 340,000 compounds, 0.3% hits; AID 623877;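 active = fluorescence-ratio B-score plate-corrected deviation score at least 3 library SD below zero, with starting fluorescence score within 5 deviations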;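 note: channel opened by trigger with iodide after compound preincubation; score built on the fluorescence ratio of max minus min over baseline; more negative score means more quench and so TMEM16A activation or potentiation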
CHT inh: human CHT choline transport inhibition; Q9GZV3; CHT-expressing cells, membrane potential dye, choline response; hits give low values; B-score at 10 µM; 310,000 compounds, 0.86% hits;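 active = B-score over 3 SD under the library average, and starting fluorescence ratio not unusually high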;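 note: choline stimulus applied at its EC90 after an EC20 pre-addition; B-score computed on integrated fluorescence ratio after choline addition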
IDE inh: cellular human IDE inhibition | AID 434962 | 320,000 compounds, 0.41% hits | inhibition, % at 5.59 µM | P14735 | HEK cells, FAbetaB cleavage, fluorescence polarization;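 active = percent inhibition above the average of all tested compounds plus 3 SD, set per screening campaign, cut at about 16% in these data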;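 note: IDE supplied by intact live HEK cells; FP after avidin binding of uncleaved biotin substrate so inhibition keeps polarization high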
ANO1 block: blocks the mouse calcium-activated chloride channel TMEM16A; AID 588511; Q8BHY3; 310,000 compounds, 1.2% hits; HEK293 TMEM16A/YFP iodide influx fluorescence, ionomycin; normalized B-score (activity score, 25-100; higher = stronger inhibition) at 10 µM;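 active = ratio plate-corrected score three or more library SD toward inhibition, starting fluorescence score within five deviations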;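 note: score derived from kinetic fluorescence span divided by baseline fluorescence per well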
IDE act: IDE (human) activation, cell-based. P14735. HEK cells, FAbeta-B cleavage, fluorescence polarization; 0% vehicle, 100% cell-free pure enzyme wells. activation, % at 5.96 µM. 340,000 compounds, 0.073% hits. AID 493087;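 active = activation above the mean of all tested compounds plus 3 SD, set per screening campaign, cut at about 17% in these data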
A number is an active result; i = inactive; nt = no result shown.

SMILES	CHT allo act	ANO1 activ	CHT inh	IDE inh	ANO1 block	IDE act
Cn1c(O)c(/C=N/N2CCOCC2)c(=O)n(C)c1=S	i	i	i	i	i	i
C1=NCCc2c1[nH]c1ccccc21	i	i	i	i	i	i
O=c1c2ccccc2nc(/C=C/c2ccc3c(c2)OCO3)n1-c1cccc(O)c1	i	i	i	i	i	i
COc1ccc(OCC(=O)N2CCN(Cc3ccc(SC)cc3)CC2)cc1	i	i	i	i	100	i
CCCC[N+]1(C)[C@@H]2CC(OC(=O)[C@H](CO)c3ccccc3)C[C@H]1[C@@H]1O[C@@H]12 (stereo partly drawn)	i	-10	i	i	i	i
CCOc1cccc(CNCCc2c(C)[nH]c3ccc(OC(F)(F)F)cc23)c1O	i	i	i	i	100	i
Cc1nc2ccccc2c(=O)n1-c1ccc([N+](=O)[O-])cc1	i	i	i	i	i	i
CCc1nnc(NS(=O)(=O)c2ccc(N=Cc3c(O)n(-c4ccc(Cl)cc4)c(=O)[nH]c3=O)cc2)s1	i	i	i	i	i	50
O=C(O)C1(Br)CC12c1ccccc1-c1ccccc12 (stereo not drawn)	nt	i	nt	nt	nt	i
CC1=NCCc2c1[nH]c1cc(O)ccc21	i	i	i	i	i	66
Cc1nc2cc([N+](=O)[O-])ccc2c(=O)n1-c1ccc(Br)cc1	i	-13	i	i	i	i
O=C(CCCN1CCC2(CC1)C(=O)NCN2c1ccccc1)c1ccc(F)cc1	i	-11	i	i	25	i
c1ccc2c(CN3CCN(C4CCCCC4)CC3)c[nH]c2c1	i	i	i	i	i	i
CC(=O)O[C@H]1CC[C@@]2(C)[C@H](C1)C(=O)C[C@H]1[C@@H]3CC[C@@H]4[C@@H](CN5C[C@@H](C)CC[C@H]5[C@@]4(C)O)[C@@H]3C[C@@H]12	i	i	i	i	i	i
CC(=O)c1cccc(OCC(=O)N2CCN(CC(=O)Nc3cccc(F)c3)CC2)c1	nt	i	nt	i	nt	i
c1ccc(-c2ccc(-c3n(-c4ccccn4)c4ccccc4[n+]3-c3ccccn3)cc2)cc1	nt	i	nt	nt	nt	i
CN(C)C=C1C(=O)N(C2CCCCC2)C(=O)N(C2CCCCC2)C1=O	i	i	-5.4	i	i	i
C=C(CO)CC1CC(O)[C@]2(C)OC3CC4OC5C[C@]6(C)O[C@]7(C)CCC8OC9C[C@]%10(C)OC%11C(C)=CC(=O)OC%11CC%10OC9C[C@@H](C)C8OC7CC6O[C@]5(C)C/C=C\C4OC3CC2O1 (stereo partly drawn)	i	i	i	i	i	i
O=C1NC(=O)N(c2ccccc2F)C(=O)/C1=C/c1ccc(Sc2nc3ccccc3[nH]2)o1	i	i	i	34	i	i
Cc1nn(Cc2ccc(Cl)cc2Cl)c(Cl)c1C(=O)O	i	i	i	i	i	i
COc1cc2c(cc1OC)-c1c(OC)c(OC)cc3c1C(C2)N(C)CC3 (stereo not drawn)	8.4	i	i	i	i	i
c1ccc2c(c1)-c1cccc3cccc-2c13	i	i	i	i	i	i
O=[N+]([O-])c1ccccc1-c1cc(-c2ccccc2)cc(-c2ccccc2)[n+]1Cc1ccccc1Cl	i	nt	-5.3	i	i	nt
Oc1ccccc1-[n+]1c(-c2ccccc2)cc(-c2ccccc2)c(O)c1-c1ccccc1	i	i	i	i	i	i
COc1cc2c(cc1O)C[C@H]1NCCc3cc4c(c-2c31)OCO4	i	i	i	i	i	i
SMILES	CHT allo act	ANO1 activ	CHT inh	IDE inh	ANO1 block	IDE act
Cc1ccc2occ(CN3CC4CC(C3)c3cccc(=O)n3C4)c(=O)c2c1 (stereo not drawn)	i	i	i	i	i	i
N=C1c2ccccc2CN1c1ncccn1	7.9	i	i	i	i	i
Cc1ccc(N2C(=O)NC(=O)/C(=C\c3cc(C)n(-c4sc5c(c4C#N)CCCC5)c3C)C2=O)cc1	i	i	i	i	25	i
CCOC(=O)CNC(=S)N1CC2C[C@@H](C1)Cn1c2cccc1=O	i	i	i	i	i	i
O=c1c2ccccc2nc(/C=C/c2ccc(O)cc2)n1-c1cccc(O)c1	i	i	i	83	i	i
Cc1cc(-c2ccccc2)cc(-c2ccccc2)[n+]1CCc1ccccc1	i	i	i	i	25	i
COc1ccc2[nH]c(C)c(CCNCc3cccnc3)c2c1	nt	i	nt	i	nt	i
COc1ccc(N2C(=O)NC(=O)/C(=C\c3ccc([N+](=O)[O-])s3)C2=O)cc1	i	-6.4	i	i	i	i
O=[N+]([O-])c1ccc(CN2CC=C(c3ccccc3)CC2)cc1	i	i	i	i	i	i
Clc1ccc(C[n+]2c(-c3ccccc3)cc(-c3ccccc3)cc2-c2ccccc2)cc1	i	i	-8.9	i	25	i
CCOc1ccc(-c2cc(C)[n+](CCO)c(-c3ccc(OCC)cc3)c2)cc1	i	i	i	i	i	i
C=C(C)[C@@H]1C2C(=O)O[C@H]1[C@H]1OC(=O)[C@@]34OC3C[C@]2(O)[C@@]14C (stereo partly drawn)	i	i	i	i	i	i
CCOc1ccc(-c2cc(C)[n+](CCc3ccc(OC)c(OC)c3)c(-c3ccc(OCC)cc3)c2)cc1	i	i	i	nt	25	i
O=[N+]([O-])c1ccccc1CCl	nt	i	nt	i	nt	i
N=c1c2c(n(Cc3ccc(Cl)cc3Cl)c3c1CCC3)CCCC2	6.4	i	i	i	i	i
CCN(CC)CCO	nt	i	nt	i	nt	i
CCCCn1c(=O)c(C(=O)Nc2cnccn2)c(O)c2ccccc21	i	nt	i	i	100	i
O=P(O)(O)CN1CCNCCN(CP(=O)(O)O)CCNCC1	nt	i	nt	nt	nt	i
CC(=O)OC1C(O)C(C)OC(OC2C(OC(=O)C3CCC4C(C3)OC3(CC(OC(=O)/C=C/c5ccccc5)C(C)CO3)C43CO3)OC(C)C(O)C2OC(C)=O)C1O (stereo not drawn)	nt	i	nt	nt	nt	i
CCOC(=O)CC1c2ccccc2-n2nncc2CN1Cc1ccc(OC)cc1 (stereo not drawn)	nt	nt	nt	nt	nt	i
CCCCn1c(O)c(C(CC)=Nc2ccc(OC)cc2OC)c(=O)[nH]c1=O	i	i	i	i	25	i
c1ccc2c(c1)[IH]c1ccccc1-2	nt	-5.8	nt	nt	nt	i
CN(C(=O)COC(=O)c1cn(C)c2ccccc12)C1CCCCC1	nt	i	nt	i	nt	i
C=C(C=O)CC1CC(O)[C@]2(C)OC3CC4OC5C[C@]6(C)O[C@]7(C)CCC8OC9C[C@]%10(C)OC%11C(C)=CC(=O)OC%11CC%10OC9C[C@@H](C)C8OC7CC6O[C@]5(C)CC5OC5C4OC3CC2O1 (stereo partly drawn)	i	-8	i	i	i	i
